Experimental data as given in PubChem BioAssay.

Test: Pseudomonas biofilm growth suppression – PAO1 strain, BacTiter-Glo luminescence, LB-PBS, primary screen (AID 1144)
Details: P. aeruginosa PAO1 biofilm, 12 h, higher = more signal; call rule not given here

z-score, inactive:
CN(C)C(=O)[C@]1(Cc2ccccc2N=[N+]=[N-])N=C(c2ccc(OCCCO)cc2)O[C@@H]1c1ccccc1 1.77, CCCCCC1=C2CNC(CCC)(C(=O)OC)C=C2C(C)C1=O (stereo not given) 0.617, COCCOC(=O)N1C(=O)[C@@]2(c3cc(C#CCCO)ccc31)[C@H](C(=O)N1CCc3cc(OC)c(OC)cc3C1)[C@H]1C(=O)O[C@H](c3ccccc3)[C@H](c3ccccc3)N1[C@@H]2c1ccc(O)cc1 -0.14, O=C(NCc1ccccc1)[C@@]1(Cc2ccccc2)N=C(c2ccc(OCCCO)cc2)O[C@H]1c1ccccc1 -0.883, CC(C)c1ccc(NN2C(C(O)c3cc(C(F)(F)F)cc(C(F)(F)F)c3)C=CC3C(=O)N(c4ccccc4)C(=O)C32)cc1 (stereo not given) -1.4, CN1C(=O)[C@]2(Cc3ccccc3)N=C(c3ccc(OCCCO)cc3)O[C@@H]2c2ccccc21 -1, CC(C)(C)OC(=O)CC[C@]1(C(=O)NCC(O)CO)COC(c2ccc(OCCCO)cc2)=N1 (stereo not given in full) -0.904, CCOC(=O)C[C@H]1[C@H](OC(=O)c2cc3ccccc3oc2=O)[C@@H](NC(=O)Cc2ccc(OC)cc2)c2cc(OCCCO)ccc2N1C(=O)c1ccccc1 -0.797, COc1ccc(CCNC(=O)[C@@]2(Sc3ccc(C)cc3)CC(=O)N(C3CCCCC3)[C@@H]2c2ccc(CO)cc2I)cc1 -0.382, COc1ccc(C(=O)O[C@H]2CC[C@]3(C)C4=C(CCC3C2(C)C)[C@]2(C)CC[C@H]([C@H](C)CCCC(C)C)[C@@]2(C)CC4)cc1 (stereo not given in full) -1.6, CCOC(=O)C[C@H]1[C@H](OC(=O)Cc2ccc3c(c2)OCO3)[C@@H](NC(=O)c2ccc3ccccc3c2)c2cc(OCCCO)ccc2N1C(=O)c1ccccc1 -0.784, CCN(CC)c1ccc(N2CC=CC34O[C@@H]5/C=C\CCCOC(=O)C5[C@H]3C(=O)N(CCO)[C@@H]4C2=O)cc1 (stereo not given in full) 0.0243, C=CCNC(=O)[C@@H]1[C@H]2C(=O)O[C@H](c3ccccc3)[C@H](c3ccccc3)N2[C@H](c2ccccc2OCCO)[C@@]12C(=O)N(C(=O)OCCOC)c1ccc(C#CCNC(N)=O)cc12 -0.441, O=C1C[C@]2(c3ccc([N+](=O)[O-])cc3)C(=O)N(CCN3CCOCC3)c3cc(CO)ccc3[C@H]2N1C1CCCCC1 -0.02, CN1C(=O)C2C=CC(C(O)C3CC=CCC3)N(NC(=O)OC(C)(C)C)C2C1=O (stereo not given) 0.0321, COCCCNC(=O)C1N=C(c2ccc(OCCCO)cc2)N(c2ccccc2)O1 (stereo not given) 0.708, C=C(COC)/C(=C/C[C@H](OC(=O)c1ccncc1)c1ccc(OCCO)cc1)c1cnc2ccccc2c1 0.308, C=CC[C@@]1(C(=O)N(C)C)N=C(c2ccc(OCCCO)cc2)O[C@@H]1c1ccccc1N=[N+]=[N-] 0.557, C=CCOC(=O)[C@H]1[C@@H]2C(=O)O[C@@H](c3ccccc3)[C@@H](c3ccccc3)N2[C@@H](c2ccc(OCCOC(=O)[C@@H]3C[C@@H]4C(=O)N[C@@H](CCCC[N+](C)(C)C)C(=O)N4[C@@H]3c3ccc(O)cc3)cc2)[C@]12C(=O)Nc1ccccc12 -1.19, O=C1NC(=O)C2C1C=CC(C(O)c1cccc3ccccc13)N2Nc1ccccn1 (stereo not given) -0.484, COc1ccc(C(=O)Nc2cccc(CN3C(=O)[C@]4(O[C@H](CCO)[C@@H]([Si](C)(C)c5ccc(OC)cc5)[C@@H]4C)c4ccccc43)c2)cc1 -0.694, COC(=O)c1c(CC[C@@H](CO)NC(=O)N2CCC[C@H]2Cn2cc(-c3ccccn3)nn2)oc(C(C)=O)c1C(=O)OC -0.95, C=CCN1C(=O)[C@]2(O[C@H](CCO)[C@@H]([Si](C)(C)c3ccc(OC)cc3)[C@@H]2C)c2cc(N3C(=O)c4cccc5cccc3c45)ccc21 0.00752, O=C(NCc1ccccc1)[C@@]1(CCS(=O)(=O)c2ccccc2)N=C(c2ccc(OCCCO)cc2)O[C@H]1c1ccccc1 -0.847, CC(C)C(=C=CC[C@@H](O)c1ccccc1OCCO)CCO 0.0933, O=C(NCC(F)(F)F)[C@@H]1c2ccccc2C(=O)N(C2CCCCC2)[C@H]1c1ccc(CO)cc1 0.795, CN1C(=O)C2C=CC(C(O)c3cccs3)N(Nc3ccccc3)C2C1=O (stereo not given) -0.0101, COc1cc2c(cc1O)C(C1CC1)N(Cc1cc3c(cc1Br)OCO3)CC2 (stereo not given) -0.109, COCCOC(=O)N1C(=O)[C@@]2(c3cc(C#CCCO)ccc31)[C@H](c1ccc(OCCO)cc1)N1[C@H](c3ccccc3)[C@H](c3ccccc3)OC(=O)[C@H]1[C@@H]2C(=O)N1CCN(c2ncccn2)CC1 0.97, O=C1O[C@H](c2ccccc2)[C@H](c2ccccc2)N2[C@H]1[C@@H](C(=O)NC[C@H](O)c1ccccc1)[C@]1(C(=O)Nc3ccccc31)[C@H]2c1ccc(OCCO)cc1 -1.13, O=C1c2ccccc2[C@](Cc2ccccc2I)(C(=O)NC2CC2)[C@H](c2ccc(CO)cc2)N1C1CCCCC1 0.214, CC(=O)NCCCC[C@@H]1NC(=O)[C@@H]2C[C@H](C(=O)NCCCCCCNC(=O)CS)[C@H](c3cccc(OCCO)c3)N2C1=O -1.05, COCCOC(=O)N1C(=O)[C@@]2(c3cc(C#CC4=CCCCC4)ccc31)[C@H](C(=O)N1CCc3cc(OC)c(OC)cc3C1)[C@H]1C(=O)O[C@H](c3ccccc3)[C@H](c3ccccc3)N1[C@@H]2c1ccc(OCCO)cc1 -0.259, COCCOC(=O)N1C(=O)[C@@]2(c3cc(C#CC4=CCCCC4)ccc31)[C@H](C(=O)Nc1nc3ccccc3s1)[C@H]1C(=O)O[C@H](c3ccccc3)[C@H](c3ccccc3)N1[C@@H]2c1ccccc1OCCO -1.29, COc1ccc(C(O)C2C=CC3C(=O)N(c4ccccc4)C(=O)C3N2Nc2ccc(C(C)C)cc2)cc1OCc1ccccc1 (stereo not given) -2.09
